Compound activity from PubChem.
Sampled rows, rich in hits. Any-hit rate of the full collection: about 7.5%.
Luc counter = blocks Kinase-Glo luciferase, a counter-screen artifact. Potency, µM (highest dose often 38.3 µM), for inactives: top-dose activity change, negative = inhibition, most hits filed as inhibitors. actives 0.28% (n = 200,000). Q27757. Kinase-Glo luciferase, ATP luminescence, 8 min; note: % is set by controls: 0 for no effect and ±100 for the full control effect; nearly all actives have a fitted effect of over 60% in size
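Luminescence was the read-out, taken after 8-minute incubation at ambient temperature. Luciferase turned over luciferin with 10 uM ATP in imidazole pH 7.2 buffer containing KCl, MgCl2, Tween 20 and BSA.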
Rab9 prom act = Rab9 promoter activation. Potency, µM (highest dose often 9.22 µM), inactives show at the highest dose activation, negative = inhibition, hits mostly activators. Huh7 Rab9 promoter-luciferase reporter, luminescence, 24 h. actives 2.8% (n = 320,000); note: % of control where 0% means no effect; nearly all actives have a fitted effect of over 60% in size
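Steps: seed 1500 Huh7 Rab9-luc cells per well, rest 2 h at 37 °C; add compound in DMSO; incubate 24 h; add luciferase reagent, 10 min ambient; read luminescence.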
NPC1 promoter act = activates the NPC1 promoter | Huh7 NPC1 promoter luciferase reporter, 24 h | AID 485313 | actives 2.4% (n = 320,000) | Potency, µM (series often up to 9.22 µM), for inactives: top-dose activation, usual class: activators; note: % of control where 0% means no effect; nearly all actives have a fitted effect of over 60% in size
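Luminescence read-out of NPC1 promoter-driven luciferase in stably transfected Huh7 cells; compounds delivered in DMSO and left 24 h at 37C, 5% CO2, qHTS titration format.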
FLuc counter = counter-screen for miR-21 project: firefly luciferase inhibitors or activators; AID 588342; purified FLuc, Km substrates, luminescence inhibition; Potency, µM (series often up to 57.5 µM), without a hit: top-dose activity change, negative = inhibition, usual class: inhibitors; actives 6.9% (n = 360,000);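 note: plate controls were vehicle for no effect and reference inhibitor for full effect; nearly all actives have a fitted effect of over 55% in size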
Target sequence (P08659 whole entry, looked up): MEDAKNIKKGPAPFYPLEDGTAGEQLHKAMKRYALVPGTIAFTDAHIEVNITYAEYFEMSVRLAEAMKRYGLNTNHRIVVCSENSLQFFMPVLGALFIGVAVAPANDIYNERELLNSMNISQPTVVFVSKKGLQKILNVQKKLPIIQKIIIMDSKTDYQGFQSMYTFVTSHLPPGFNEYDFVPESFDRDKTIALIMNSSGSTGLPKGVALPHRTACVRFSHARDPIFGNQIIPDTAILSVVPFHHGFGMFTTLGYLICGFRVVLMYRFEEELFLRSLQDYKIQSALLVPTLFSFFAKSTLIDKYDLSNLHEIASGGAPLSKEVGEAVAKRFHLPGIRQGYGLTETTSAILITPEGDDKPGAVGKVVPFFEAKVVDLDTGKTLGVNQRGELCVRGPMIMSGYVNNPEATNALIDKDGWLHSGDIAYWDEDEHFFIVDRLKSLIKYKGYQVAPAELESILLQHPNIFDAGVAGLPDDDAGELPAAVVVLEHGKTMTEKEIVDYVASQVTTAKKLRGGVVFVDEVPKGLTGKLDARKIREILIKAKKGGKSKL
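Purified P. pyralis luciferase (10nM final) with 10uM D-luciferin and 10uM ATP (Km levels) in 50mM Tris acetate pH 7.5, 10mM Mg acetate, 0.01% Tween-20, 0.05% BSA; qHTS 6-point titration, ~60 µM downward; luminescence read.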
SMN2 splice up = enhancers of SMN2 splice variant expression; HEK293 SMN2-luciferase splicing reporter, luminescence, 30-36 h; Potency, µM (doses to about 46.1 µM), for inactives: at the highest dose activity change, positive = activation, hits mostly activators; actives 2.8% (n = 210,000); note: % of control where 0% means no effect; nearly all actives have a fitted effect of over 55% in size
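HEK293 cells carry an SMN2 minigene-luciferase reporter in which exon 7 inclusion puts luciferase in frame. Cells were seeded at 2000 cells/well, attached for 10-12 hours, then exposed to compounds for 30-36 hours at 37C before ONE-Glo luminescence.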
ELG1 genotox = genotoxicity induction in ELG1-luciferase HEK293T cells; HEK293T ELG1-luciferase reporter, luminescence, 16 h; Potency, µM (doses to about 46 µM), for the others: at the highest dose activity change, positive = activation, actives largely listed as activators; actives 1.3% (n = 330,000); note: % of control where 0% means no effect; nearly all actives have a fitted effect of over 60% in size
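Screening used a luciferase reporter fused to human ELG1 in HEK293T cells. Luminescence was read on a CCD plate imager after 16 hr exposure and 30 min ONE-Glo incubation.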
* hit, by the source's call; u = inconclusive; x = no result given; [ ] = dose if it differs, or a comment. Calls come from the whole dose curve; as a rule, active = well fitted curve in the direction sought with a large enough effect; inconclusive = small, poorly fitted or top-dose-only effect, or another doubt; inactive = no such curve, though single readings can be large; an effect the other way counts as inactive or inconclusive. Potency is the fitted concentration of half-maximal effect.

SMILES	Luc counter	Rab9 prom act	NPC1 promoter act	FLuc counter	SMN2 splice up	ELG1 genotox
Cc1ccc(NC(=S)c2nc3ccccc3s2)cc1	-7%	2.8µM*	1.3µM*	0.95µM*	u	10%
COc1cc(/C=N/NC(=O)c2ccc3c(c2)OCCO3)cc(Cl)c1O	x	2%	22%	13µM*	x	10%
O=C(CN1CCN(c2ccccc2O)CC1)Nc1cccnc1Cl	1%	0%	-5%	-2%	-3%	0%
Cn1c(C(=O)NCc2cccc(Cl)c2)cc2oc3ccccc3c21	x	x	x	-1%	u	x
C/C(=N\NC(=O)CSc1nc2ccccc2o1)c1ccc(O)cc1	1%	3%	1%	17µM*	10%	9%
O=C(O)CCN1C(=O)/C(=C\c2cccc(OCC(=O)Nc3ccc(Cl)cc3)c2)SC1=S	x	29%	27%	17µM*	x	2%
CCOC(=O)SC1=N/C(=C\c2ccc(N(C)C)cc2)C(=O)S1	-5%	-2%	-1%	9.5µM*	1%	1%
NC1(C(=O)O)CCc2cc(C(=O)O)ccc21 (stereo unspecified)	-9%	-1%[46.1 µM]	7%[46.1 µM]	x	6%	x
O=C(OCC(=O)N1CCc2ccccc21)c1c2c(nc3ccccc13)CCCC2	x	21%	8%	6.7µM*	x	-19%
CCCCc1ccc(NC(=O)CC(C)(C)C)cc1	-7%	u	u	15µM*	x	15%
CC(C)=CC(=O)Nc1ccc2c(c1)OCO2	-27%	x	x	11µM*	11µM*	x
Cc1cccc(-n2ncc(C(=O)NCc3ccccn3)c2C2CCN(C(=O)OC(C)(C)C)CC2)c1	x	x	x	-2%	x	x
Cc1cc(C)cc(NC(=O)C(NS(=O)(=O)c2cccc3nsnc23)c2ccccc2)c1 (stereo unspecified)	x	x	x	u	15%	x
COc1ccccc1CNC(=O)CSc1nc(=O)[nH]c2c1CCCC2	x	x	x	1%	x	x
CN(C)c1ccc(C2C3CCCc4ccccc4C3=NN2C)cc1 (stereo unspecified)	x	3.2µM*	u	19µM*	x	9%
Cc1cccnc1NC(=O)CCC(=O)c1cccs1	x	-1%	-1%	0%	x	0%
CCN(CC)S(=O)(=O)c1cccc(C(=O)Nc2ccccc2C(=O)Nc2ccc(OC)cc2)c1	x	x	x	8.5µM*	x	x
CCN(C(=O)c1oc2ccc(S(=O)(=O)N3CCCCCC3)cc2c1C)c1ccccc1	x	x	x	1%	x	x
Cc1cc(NC(=O)c2cccc(Br)c2)n[nH]1	x	u	u	19µM*	x	u
Cc1ccc(S(=O)(=O)c2cn(Cc3ccccc3F)c3cc4c(cc3c2=O)OCO4)cc1	x	x	x	4%	7%	x
CCc1sc(C(=O)Nc2ncccc2C)cc1C	x	25%	22%	u	x	23%
CC(C(=O)Nc1ccc(C(=O)O)cc1)N1C(=O)c2ccccc2C1=O (stereo unspecified)	1%	-2%	3%	0%	3%	0%
COc1ccccc1C(=O)NCc1ccc(-c2nc3ccccc3s2)cc1	4%	u	28%	6µM*	-12%[1.84 µM]	18%
O=C(Cc1ccccn1)c1ccc(Cl)cc1	x	2.8µM*	u	12µM*	x	u
COc1cccc(-c2noc(C3CC(=O)N(c4ccc(F)cc4)C3)n2)c1OC (stereo unspecified)	x	x	x	5%	x	x
N#C/C(=C\c1ccc(OC(=O)c2ccc(Cl)s2)cc1)c1nc2ccccc2[nH]1	2%	u	21%	-2%	18µM*	u
c1ccc(Nc2nc(-c3ccccc3)nc3ccccc23)cc1	x	-4%	-1%	-9%	x	-7%
Cn1c(=NC(=O)c2cccc([N+](=O)[O-])c2)sc2ccccc21	-4%	2.8µM*	u	0.34µM*	1.6µM*	0.82µM*
COc1cc(/C=C2/C(=O)NN(c3ccc(C)c(Cl)c3)C2=O)cc([N+](=O)[O-])c1O	x	6%	-4%	19µM*	x	1%
